Our source for the binding signal values is paper PMC13541613, “GHT-SELEX demonstrates unexpectedly high intrinsic sequence specificity and complex DNA binding of many human transcription factors”.

Chain of ZNF721 full-length (Q8TF20 other isoform, or with tags, fused parts or gaps): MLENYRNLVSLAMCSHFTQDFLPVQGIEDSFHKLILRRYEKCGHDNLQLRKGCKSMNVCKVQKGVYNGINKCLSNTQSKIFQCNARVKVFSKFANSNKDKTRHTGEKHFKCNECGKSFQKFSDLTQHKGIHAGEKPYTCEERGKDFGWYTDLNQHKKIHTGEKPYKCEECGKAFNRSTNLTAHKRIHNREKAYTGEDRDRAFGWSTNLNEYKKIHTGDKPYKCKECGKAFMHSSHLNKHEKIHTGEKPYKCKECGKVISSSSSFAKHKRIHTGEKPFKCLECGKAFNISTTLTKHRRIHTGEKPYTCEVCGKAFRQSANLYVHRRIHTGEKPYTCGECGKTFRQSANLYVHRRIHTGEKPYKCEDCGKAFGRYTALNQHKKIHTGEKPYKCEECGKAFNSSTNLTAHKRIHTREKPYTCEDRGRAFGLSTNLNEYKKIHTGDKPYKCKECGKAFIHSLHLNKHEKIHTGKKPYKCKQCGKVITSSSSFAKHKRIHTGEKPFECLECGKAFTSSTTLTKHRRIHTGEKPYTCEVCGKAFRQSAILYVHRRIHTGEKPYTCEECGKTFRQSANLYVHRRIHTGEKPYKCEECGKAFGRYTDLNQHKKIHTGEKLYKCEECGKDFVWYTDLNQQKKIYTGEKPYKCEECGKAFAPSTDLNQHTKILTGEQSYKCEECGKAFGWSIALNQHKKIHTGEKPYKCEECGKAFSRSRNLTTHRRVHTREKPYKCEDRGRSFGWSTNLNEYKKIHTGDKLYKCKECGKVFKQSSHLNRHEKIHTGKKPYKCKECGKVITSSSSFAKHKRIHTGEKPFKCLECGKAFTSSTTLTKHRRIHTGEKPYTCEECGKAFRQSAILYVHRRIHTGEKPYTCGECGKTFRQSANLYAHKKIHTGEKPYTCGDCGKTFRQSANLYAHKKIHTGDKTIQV

The first test has as its target ZNF721 full-length (Homo sapiens, UniProt Q8TF20-2 1-923). In words: HT-SELEX; 20 mM HEPES pH 7, 140 mM KCl, 5 mM NaCl, 1 mM K2HPO4, 2 mM MgSO4, 100 uM EGTA, ZnSO4, 0.1% Tween20; room temperature, 1 h; high values mean tight binding. The following applies: protein: ivt; tags: eGFP (N-terminal); dsDNA, one strand shown. Summed up: (§1)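 Bead-immobilised tagged transcription factor (full-length or DNA-binding-domain fragment), made in HEK293 lysate or cell-free extract, was incubated with a randomized 40-base DNA library. Binding was for 1 h at room temperature in HEPES/KCl low-stringency buffer with Tween20. After washing and heat elution, bound DNA was PCR-amplified over successive cycles and Illumina-sequenced (~3 million 60 bp reads per sample). Binding signal is a relative k-mer count in selected reads; higher means tighter binding.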
On to ACTGTTTTTC, for which the binding signal was 0.135 relative 10-mer count.

AGAAAACAGC gave a binding signal of 0.251 relative 10-mer count.

With AAAGAAACAG, the binding signal was 0.126 relative 10-mer count.

AAAAAAACAG registered a binding signal of 0.967 relative 10-mer count.

In turn, CAAAAAACAG yielded a binding signal of 0.386 relative 10-mer count.

As to AGAGTACCCA, the binding signal amounted to 0.112 relative 10-mer count.

Turning to AACAGAGTAC, the binding signal worked out at 0.127 relative 10-mer count.

Regarding AAAAAACAGC, the binding signal was found to be 1 relative 10-mer count.

In the case of GAAACGCTGC, the binding signal came out at 0.102 relative 10-mer count.

On to ACAGCATCCC, for which the binding signal came out at 0.114 relative 10-mer count.

Regarding CGAAAAACAG, the binding signal was 0.174 relative 10-mer count.

Sequence ACAGCATATC returned a binding signal of 0.126 relative 10-mer count.

Turning to ATGCTGTTTC, the binding signal was 0.143 relative 10-mer count.

ACGAAAACAG returned a binding signal of 0.106 relative 10-mer count.

Turning to CAGTGTCTCC, the binding signal came to 0.213 relative 10-mer count.

Regarding CAGAAAACAG, the binding signal turned out to be 0.147 relative 10-mer count.

The sequence CAAAGCAGTG showed a binding signal of 0.119 relative 10-mer count.

Sequence AAAAACAGGA returned a binding signal of 0.104 relative 10-mer count.

In turn, ACAGCGTTTC gave a binding signal of 0.253 relative 10-mer count.

CAGTGTTGCC yielded a binding signal of 0.253 relative 10-mer count.

Regarding AACAAAGCAG, the binding signal is 0.243 relative 10-mer count.

The sequence AAAACAGCAC returned a binding signal of 0.279 relative 10-mer count.

AAAAACAGTG displayed a binding signal of 0.406 relative 10-mer count.

Regarding AAACAGCATA, the binding signal stood at 0.56 relative 10-mer count.

The sequence CAGCATGCCC displayed a binding signal of 0.121 relative 10-mer count.

GAAAACAGCA came in with a binding signal of 0.299 relative 10-mer count.

Regarding AAACACTGTT, the binding signal was 0.135 relative 10-mer count.

The sequence AAGCAGTGTC gave a binding signal of 0.13 relative 10-mer count.

As to ACAAAACAGC, the binding signal was determined as 0.249 relative 10-mer count.

AAACGAACAG had a binding signal of 0.126 relative 10-mer count.

Turning to AAAAACAGAG, the binding signal was 0.212 relative 10-mer count.

With AAACAGGATA, the binding signal was determined as 0.111 relative 10-mer count.

AACAGCGTAC came in with a binding signal of 0.19 relative 10-mer count.

As to AACAAAACAG, the binding signal came out at 0.206 relative 10-mer count.

As for AACAGCATAT, the binding signal worked out at 0.118 relative 10-mer count.

The sequence AAAAACAGTC yielded a binding signal of 0.149 relative 10-mer count.

TAAAACAGCA: the binding signal was 0.152 relative 10-mer count.

Sequence AACAGCGTCT yielded a binding signal of 0.203 relative 10-mer count.

Turning to ACAAAGCAGC, the binding signal turned out to be 0.189 relative 10-mer count.

With ACAGGGTATC, the binding signal came out at 0.137 relative 10-mer count.

A further test deals with ZNF721 DBD2 (Homo sapiens, UniProt Q8TF20-2 395-923). The description is as above. The following applies: protein: ivt; tags: eGFP (N-terminal); dsDNA, one strand shown. Summed up: as §1
Chain of ZNF721 DBD2 (Q8TF20 383-911): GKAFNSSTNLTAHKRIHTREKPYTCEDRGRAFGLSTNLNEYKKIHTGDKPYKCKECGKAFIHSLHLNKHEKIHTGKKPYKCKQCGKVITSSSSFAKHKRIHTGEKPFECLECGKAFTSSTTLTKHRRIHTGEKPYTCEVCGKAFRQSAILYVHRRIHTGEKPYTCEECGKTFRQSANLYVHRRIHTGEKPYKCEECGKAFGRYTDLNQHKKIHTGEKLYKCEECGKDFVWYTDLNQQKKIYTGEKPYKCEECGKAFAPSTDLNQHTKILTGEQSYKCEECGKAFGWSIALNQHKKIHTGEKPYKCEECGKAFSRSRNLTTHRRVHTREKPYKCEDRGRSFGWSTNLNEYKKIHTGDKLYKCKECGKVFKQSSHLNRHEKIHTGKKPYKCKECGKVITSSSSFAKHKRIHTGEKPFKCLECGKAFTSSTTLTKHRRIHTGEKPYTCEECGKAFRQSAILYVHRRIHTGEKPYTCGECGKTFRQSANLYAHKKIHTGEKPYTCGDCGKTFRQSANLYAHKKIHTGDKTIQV
Turning to ACTGTTTTTC, the binding signal amounted to 0.17 relative 10-mer count.

The sequence AGAAAACAGC showed a binding signal of 0.322 relative 10-mer count.

For the sequence AAAGAAACAG, the binding signal was determined as 0.119 relative 10-mer count.

The sequence AAAAAAACAG gave a binding signal of 0.753 relative 10-mer count.

In the case of CAAAAAACAG, the binding signal turned out to be 0.495 relative 10-mer count.

Consider AGAGTACCCA, for which the binding signal came out at 0.123 relative 10-mer count.

AACAGAGTAC came in with a binding signal of 0.166 relative 10-mer count.

The sequence AAAAAACAGC registered a binding signal of 0.902 relative 10-mer count.

GAAACGCTGC gave a binding signal of 0.169 relative 10-mer count.

With ACAGCATCCC, the binding signal was 0.088 relative 10-mer count.

CGAAAAACAG: the binding signal came to 0.222 relative 10-mer count.

The sequence ACAGCATATC yielded a binding signal of 0.174 relative 10-mer count.

The sequence ATGCTGTTTC yielded a binding signal of 0.178 relative 10-mer count.

ACGAAAACAG yielded a binding signal of 0.149 relative 10-mer count.

Regarding CAGTGTCTCC, the binding signal worked out at 0.552 relative 10-mer count.

The sequence CAGAAAACAG gave a binding signal of 0.264 relative 10-mer count.

In turn, CAAAGCAGTG had a binding signal of 0.198 relative 10-mer count.

For the sequence AAAAACAGGA, the binding signal was found to be 0.113 relative 10-mer count.

In turn, ACAGCGTTTC displayed a binding signal of 0.448 relative 10-mer count.

For the sequence CAGTGTTGCC, the binding signal was 0.686 relative 10-mer count.

In turn, AACAAAGCAG gave a binding signal of 0.29 relative 10-mer count.

For AAAACAGCAC, the binding signal is 0.306 relative 10-mer count.

Consider AAAAACAGTG, for which the binding signal amounted to 0.517 relative 10-mer count.

AAACAGCATA returned a binding signal of 0.657 relative 10-mer count.

CAGCATGCCC yielded a binding signal of 0.244 relative 10-mer count.

As for GAAAACAGCA, the binding signal stood at 0.388 relative 10-mer count.

For AAACACTGTT, the binding signal amounted to 0.266 relative 10-mer count.

The sequence AAGCAGTGTC showed a binding signal of 0.151 relative 10-mer count.

ACAAAACAGC: the binding signal is 0.272 relative 10-mer count.

Consider AAACGAACAG, for which the binding signal worked out at 0.0771 relative 10-mer count.

The sequence AAAAACAGAG showed a binding signal of 0.213 relative 10-mer count.

In the case of AAACAGGATA, the binding signal turned out to be 0.121 relative 10-mer count.

As for AACAGCGTAC, the binding signal stood at 0.275 relative 10-mer count.

Sequence AACAAAACAG had a binding signal of 0.223 relative 10-mer count.

AACAGCATAT showed a binding signal of 0.181 relative 10-mer count.

AAAAACAGTC displayed a binding signal of 0.169 relative 10-mer count.

TAAAACAGCA came in with a binding signal of 0.177 relative 10-mer count.

Turning to AACAGCGTCT, the binding signal turned out to be 0.347 relative 10-mer count.

For ACAAAGCAGC, the binding signal is 0.238 relative 10-mer count.

Sequence ACAGGGTATC displayed a binding signal of 0.2 relative 10-mer count.
